Most compounds without a hit are left out; they make up all but 3.1% or so of the library.
MEKK2wt PB1 HTS – modulators of MEK5 binding to wildtype MEKK2, primary screen, biochemical, multiplex bead flow cytometry, Alexa488-MEK5; Alexa488-MEK5 binding to MEKK2 WT; actives lie on both sides; binding response (% of control), % at 10 µM; 290,000 tested, 1.1% active; in the data active = binding response below about 67% or above about 130%
PREPL inh – PREPL enzyme inhibitors, primary screen, biochemical, fluorescence polarization | Prolyl endopeptidase-like (Homo sapiens), Q4J6C6 | 320,000 tested, 0.68% active | recombinant PREPL, fluorescence polarization activity-based probe | inhibition, % at 5.96 µM; in the data active = inhibition above about 43%;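 note: 0% = enzyme with DMSO and 100% = wells lacking enzyme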
ATG4B inhibitor – ATG4B protease inhibitors, primary screen, biochemical, fluorescence, uHTS; 340,000 tested, 0.51% active; Cysteine protease ATG4B (Homo sapiens), Q9Y4P1; inhibition, % at 8.33 µM; ATG4B cleavage of LC3-PLA2, NBD-HPC fluorescence, 1 h; in the data active = inhibition above about 40%
MEKK2mut PB1 HTS – MEK5 binding signal on mutant MEKK2 PB1, primary screen, biochemical, multiplex bead flow cytometry, Alexa488-MEK5; Alexa488-MEK5 binding to MEKK2 mutant; percent response, % at 10 µM; 290,000 tested, 0.35% active; AID 1530, 2009; in the data active = percent response above about 24%, passing the limit was not always enough
MEKK3 PB1 HTS – modulators of MEKK3-MEK5 PB1 binding, primary screen, biochemical, wildtype MEKK3, multiplex bead flow cytometry, Alexa488-MEK5; bead-based flow cytometry, Alexa488-MEK5 binding to MEKK3; actives lie on both sides; 0 = blocked by unlabeled MEK5, 100 = vehicle; binding response (% of control), % at 10 µM; 290,000 tested, 1.4% active; AID 1529, 2009;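 active = binding response more than 3 SD above or below the average of its plate-row segment, actives on both sides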;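 note: Alexa488 bead fluorescence after subtracting the streptavidin-only scavenger bead signal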
Target sequence (Q99759 whole entry, looked up): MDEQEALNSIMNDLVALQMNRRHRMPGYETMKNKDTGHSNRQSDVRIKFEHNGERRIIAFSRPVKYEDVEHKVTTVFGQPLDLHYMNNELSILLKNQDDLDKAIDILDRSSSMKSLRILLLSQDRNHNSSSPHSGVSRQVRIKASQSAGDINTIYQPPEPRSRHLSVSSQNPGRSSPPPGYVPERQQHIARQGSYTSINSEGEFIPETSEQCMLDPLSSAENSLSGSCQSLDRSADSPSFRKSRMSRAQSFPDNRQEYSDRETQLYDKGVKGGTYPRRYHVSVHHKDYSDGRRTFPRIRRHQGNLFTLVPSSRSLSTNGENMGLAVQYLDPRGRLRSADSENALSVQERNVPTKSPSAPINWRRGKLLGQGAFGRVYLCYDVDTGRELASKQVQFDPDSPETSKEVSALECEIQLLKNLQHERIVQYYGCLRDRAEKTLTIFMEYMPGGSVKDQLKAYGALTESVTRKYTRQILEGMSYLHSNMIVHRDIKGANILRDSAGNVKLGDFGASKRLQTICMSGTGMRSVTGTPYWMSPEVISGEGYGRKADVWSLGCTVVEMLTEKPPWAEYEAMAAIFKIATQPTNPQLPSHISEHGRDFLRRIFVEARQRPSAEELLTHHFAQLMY
UBC13 polyUb – UBC13 polyubiquitin chain formation inhibitors, primary screen, biochemical, TR-FRET, uHTS | Ubiquitin-conjugating enzyme E2 N (Homo sapiens), P61088 | inhibition, % at 20 µM | 330,000 tested, 0.47% active; in the data active = inhibition above about 45%, passing the limit was not always enough
MEKK2wt confirm – modulators of MEK5 binding to wildtype MEKK2, confirmation, biochemical, single concentration, multiplex bead flow cytometry; shares compounds with MEKK3 PB1 HTS; Alexa488-MEK5 binding to MEKK2 WT; actives lie on both sides; binding response (% of control), % at 10 µM; 5,900 tested, 2.4% active; AID 1892, 2009; in the data active = binding response below about 16% or above about 210%; inactive = in between
MEKK2mut-MEK5 – mutant MEKK2 PB1-MEK5 binding signal retest – biochemical, single concentration, multiplex bead flow cytometry, confirmation; percent response, % at 10 µM; Alexa488-MEK5 binding to MEKK2 mutant; 5,900 tested, 2% active; shares compounds with MEKK3 PB1 HTS; in the data active = percent response mostly above about 71%, no sharp cut-off; inactive = mostly below about 38%;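 note: higher means compound restores mutant binding toward wildtype level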
MEKK3 confirm – MEKK3 wild-type PB1 binding to MEK5, inhibitors, confirmation, biochemical, bead multiplex flow cytometry, single concentration, wildtype. shares compounds with MEKK3 PB1 HTS. Alexa488-MEK5 binding to MEKK3; active compounds read low. binding response (% of control), % at 10 µM. 5,900 tested, 1.8% active;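 active = binding response below 72% of control, or above a set upper limit, though filed actives all read lower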;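 note: 100% = DMSO only wells and 0% = binding blocked by excess unlabeled MEK5; lower values mean stronger disruption of MEK5 binding to MEKK3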
An asterisk follows results filed as active; nt = not tested or not shown; [ ] = remark or other dose.

SMILES | MEKK2wt PB1 HTS | PREPL inh | ATG4B inhibitor | MEKK2mut PB1 HTS | MEKK3 PB1 HTS | UBC13 polyUb | MEKK2wt confirm | MEKK2mut-MEK5 | MEKK3 confirm
COCCCNC(=O)c1ccc(Cn2c(=O)c3ccccc3n(Cc3ccc(C)cc3)c2=O)cc1 | 117 | 4 | -12 | 7 | 125* | 16 | 106 | 2 | 100
CC1(C)CC(=O)/C(=C(/O)Cc2ccccc2)C(=NCCc2ccccc2)C1 | 98 | 14 | -10 | -1 | 128* | -2 | 104 | -1 | 108
CCOC(=O)C1C(=O)OC(C)(C)C1C(C)C(=O)c1ccc(C)cc1C (stereo unspecified) | -2.0*[inhibitor] | 18 | 5 | -26 | 1.0*[inhibitor] | 7 | 96 | 15 | 102
O=S(=O)(Nc1cccc(-n2cnnn2)c1)c1ccccc1F | 101 | 2 | 0 | 3 | 99 | -2 | nt | nt | nt
COc1ccc(-c2cc(-c3c(O)c(OC)c4occc4c3OC)[nH]n2)cc1 | 93 | 28 | 16 | -3 | 99 | 2 | nt | nt | nt
CCOC(=O)c1ccc(NC(=O)Cn2nnc(-c3ccccc3)n2)cc1 | 134* | -4 | -14 | 11 | 120 | 1 | 107 | 2 | 104
Cc1ccc(/C=C2/Sc3ccc(C(=O)NCc4ccccn4)cc3NC2=O)cc1 | 104 | -13 | 3 | 1 | 102 | 3 | nt | nt | nt
COc1ccc(C2C(C#N)=C(N)Oc3cc(O)ccc32)cc1OC (stereo unspecified) | 109 | -1 | -6 | 12 | 106 | 3 | nt | nt | nt
Cc1cccc(NC(=O)CN2C(=O)N/C(=C\c3ccc(-c4cccc(C(=O)O)c4)o3)C2=O)c1 | 52*[inhibitor] | 9 | -4 | -31 | 70*[inhibitor] | 5 | 105 | 8 | 109
O=C(N/N=C\C=C\c1ccco1)c1cc(-c2ccc3ccccc3c2)n[nH]1 | 100 | 14 | -10 | 0 | 132* | 19 | 90 | -9 | 99
COC(=O)c1c(C)oc(C)c1S(=O)(=O)N1CCCCC1 | 102 | -3 | 2 | 6 | 108 | -4 | nt | nt | nt
COc1ccc(-n2c(=O)c3ccccc3n(CC(=O)Nc3cccc(OC)c3)c2=O)cc1 | 62 | -5 | -10 | -16 | 50*[inhibitor] | 10 | 103 | 6 | 106
C/C(=N/NC(=O)c1sc(NS(=O)(=O)c2ccccc2)nc1C)c1ccc(F)cc1 | 105 | -3 | -4 | 0 | 153* | 2 | 101 | -1 | 102
C[C@]12c3[nH]c4ccccc4c3CCN1C(=O)C(CC(=O)NCCCn1ccnc1)C[C@@H]2C(=O)N1CCCCC1 (stereo partly specified) | nt | 17 | nt | nt | nt | -5 | nt | nt | nt
CCN(CC)c1ccc(/C=c2\sc3nnc(-c4ccccc4Cl)n3c2=O)cc1 | 44*[inhibitor] | -1 | -6 | 22 | 84 | -312 | 65 | -29 | 78
CS(=O)(=O)c1ccc(Cl)c(NC(=O)CN2CCN(C(=O)c3cccs3)CC2)c1 | nt | 9 | 0 | nt | nt | -1 | nt | nt | nt
CCOc1ccccc1N1Cc2cc(C)c(C)cc2C1 | 92 | 6 | -21 | 4 | 96 | -24 | nt | nt | nt
Cc1cc(NC(=O)CN2C(=O)NC3(CCCCC3)C2=O)no1 | 104 | 0 | 7 | -1 | 135* | 7 | 101 | 0 | 104
C=CCOc1cccc(C2/C(=C(\O)c3ccc4c(c3)OCCO4)C(=O)C(=O)N2CCN2CCOCC2)c1 (stereo unspecified) | 108 | 3 | -1 | 4 | 103 | -15 | nt | nt | nt
O=C(NCCCN1CCN(c2cccc(Cl)c2)CC1)c1cccc(N2CCCC2=O)c1 | 125 | 21 | -4 | 27* | 109 | 3 | 113 | 20 | 107
COC(=O)C1C(=O)N2CCCSC2=C(C#N)C1c1cccs1 (stereo unspecified) | 59 | 6 | 5 | -11 | 55*[inhibitor] | -2 | 101 | 0 | 103
CCN(CC)c1ccc(C(=O)OCC(=O)Nc2cc(C)on2)cc1 | nt | 4 | -5 | nt | nt | -7 | nt | nt | nt
COc1ccccc1CNC(=O)CCNC(=O)Cn1cnc2ccccc2c1=O | -1.0*[inhibitor] | -1 | -6 | -9 | 0.0*[inhibitor] | -6 | 99 | -3 | 99
c1ccc(CSc2ccc(-c3cccs3)nn2)nc1 | 103 | -3 | 4 | 0 | 105 | 4 | nt | nt | nt
CC1CN(c2nc3ccccc3nc2C(C#N)C(=O)OC2CCCCC2)CC(C)O1 (stereo unspecified) | 82 | 2 | 0 | -5 | 91 | 4 | nt | nt | nt
SMILES | MEKK2wt PB1 HTS | PREPL inh | ATG4B inhibitor | MEKK2mut PB1 HTS | MEKK3 PB1 HTS | UBC13 polyUb | MEKK2wt confirm | MEKK2mut-MEK5 | MEKK3 confirm
O=C1CC(c2cccc(Cl)c2)c2cc3c(cc2N1)CCC3 (stereo unspecified) | -2.0*[inhibitor] | 9 | 10 | -27 | 2.0*[inhibitor] | -4 | 88 | -6 | 95
COc1cc(CC(=O)OCC(=O)Nc2cc([N+](=O)[O-])ccc2Cl)cc(OC)c1OC | 58*[inhibitor] | -1 | 14 | 9 | 97 | 4 | 90 | -6 | 97
O=C(O)COc1ccccc1/C=N/NC(=O)CSc1nnc(SCc2ccc(Cl)cc2)s1 | 114 | -17 | 1 | 29 | 130* | -10 | 105 | 3 | 111
COc1cc2[nH]c(=O)n(CCC(=O)N3CCc4ccccc4C3)c(=O)c2cc1OC | 124 | 5 | -7 | 8 | 122* | 6 | 108 | 6 | 102
CCOC(=O)c1c(NC(=O)CSc2ncccn2)sc2c1CCN(Cc1ccccc1)C2 | 97 | nt | -2 | -2 | 97 | nt | nt | nt | nt
O=C(Nc1ccc(Cl)c(C(F)(F)F)c1)c1ccncc1 | 5.0*[inhibitor] | 18 | -2 | -46 | 2.0*[inhibitor] | 2 | 103 | -7 | 103

Screening data (PubChem)
